Bioassay records (PubChem)
Hits are enriched below; roughly 0.58% of the tested compounds scored in any of these assays.
TcdB inh: inhibitors of Clostridioides difficile toxin B glycohydrolase. P18177. TcdB glycohydrolase enzymatic assay, plate reader. inhibition, % at 9.99 µM. hit rate 0.24% among 350,000; in the data active = inhibition above about 10%
FadD28 binding: M. tuberculosis FadD28 bisubstrate binding inhibition; FadD28 bisubstrate probe binding, fluorescence polarization; inhibition, % at 12.5 µM; hit rate 0.22% among 360,000; AID 588549; in the data active = inhibition above about 8.5%, passing the limit was not always enough; inconclusive = no clear call, values can overlap the other calls
BH1578 lux ind: quorum light induction in luxS cqsA deficient V. cholerae | activation, % at 18.7 µM | V. cholerae BH1578 lux reporter, luminescence, 6 h | hit rate 0.16% among 350,000; in the data active = activation mostly above about 9.7%, no sharp cut-off; inconclusive = no clear call, values can overlap the other calls; inactive = mostly below about 3.7%
Yp Topo-I inh: inhibitors of Yersinia pestis topoisomerase I; Y. pestis Topo-I cleavage product accumulation, plate reader; activity, % at 10 µM; hit rate 0.064% among 360,000; AID 504884; in the data active = activity above about 50%, passing the limit was not always enough; inconclusive = no clear call, values can overlap the other calls
Mtb BioA inh: BioA (M. tuberculosis) enzyme inhibition; purified M. tuberculosis BioA enzyme, plate reader; inhibition, % at 9.99 µM; hit rate 0.096% among 360,000; in the data active = inhibition above about 40%; inconclusive = no clear call, values can overlap the other calls
* hit, by the source's call; i = inactive; ? = inconclusive; · = no result shown.

SMILES | TcdB inh | FadD28 binding | BH1578 lux ind | Yp Topo-I inh | Mtb BioA inh
O=C(N/N=C\c1ccc(O)c([N+](=O)[O-])c1)c1ccccc1-n1cccc1 | · | -1 | -1 | -2 | -3
COc1ccc2nc(SCC(=O)O)nc(C)c2c1 | · | -2 | 15* | 11 | 0
CO[C@@H]1CN(C)C(=O)c2cc(NS(=O)(=O)c3ccc(-c4ccccc4)cc3)ccc2OC[C@H](C)NC[C@@H]1C | 1 | · | · | · | 1
COc1ccc(/C=C2/SC(=S)N(NS(=O)(=O)c3ccccc3)C2=O)cc1 | 1 | 2 | 1 | 0 | 0
CCOC(=O)Cn1cc(C(=O)c2ccco2)c2ccccc21 | · | 15* | i | -9 | 4
CCOCC(=O)Nc1cc(Cl)ccc1C | 10* | -2 | 0 | 1 | ·
C[C@H]1CN([C@@H](C)CO)C(=O)c2cc(-c3cccnc3)cnc2O[C@@H]1CN(C)Cc1ccc(-c2ccccc2)cc1 | -1 | · | · | · | 5
O=C(Nc1cc(F)ccc1F)N1CC(=O)N2[C@H](CO)[C@@H](c3ccc(-c4ccc(F)cc4)cc3)[C@@H]2C1 | 1 | · | · | · | ·
COc1ccc(Cl)cc1NC(=S)NC1CCCC1 | 15* | -2 | 0 | -3 | -1
CCN(CC)c1ccc(/C=C(\C#N)C(=O)c2ccc(Br)cc2)cc1 | · | 28* | 0 | 26 | ·
CC(C)OC(=O)c1nnn(-c2nonc2N)c1CN1CCc2ccccc2C1 | · | -2 | 5 | -8 | 0
O=C(O)CSC(C(=O)Nc1ccc(C(F)(F)F)cc1)c1ccccc1 (stereo not given) | · | 10* | -1 | -1 | 0
Cn1c(=O)c(=O)n(C)c2cc(S(=O)(=O)N3CCN(c4ccc(F)cc4)CC3)ccc21 | · | -3 | 0 | -4 | -1
Cc1ccc(C(=O)C(C)OC(=O)C2CCN(c3ccc(C(F)(F)F)cn3)CC2)cc1 (stereo not given) | 3 | -2 | -1 | 55* | ·
CC(=O)c1cc2c(cc1NS(=O)(=O)c1cccc(C(=O)O)c1)OCO2 | 1 | -1 | -4 | -5 | 0
CCS(=O)(=O)N1CCC2(CC1)CN(C(=O)NC(C)C)[C@H](CO)c1c2c2ccc(OC)cc2n1C | 0 | · | · | · | ·
CC(/C=C1\SC(=S)N(NS(=O)(=O)c2ccc(C)cc2)C1=O)=C\c1ccccc1 | 0 | 11* | 0 | 15 | -2
COc1cc(Cl)cc(C(c2c(C(=O)O)[nH]c3ccccc23)c2c(C(=O)O)[nH]c3ccccc23)c1O | -1 | 33* | 0 | -12 | 0
O=C(C[C@H]1C[C@@H]2c3cc(NC(=O)Nc4ccccc4)ccc3O[C@@H]2[C@H](CO)O1)NCC(F)(F)F | 2 | · | · | · | -2
CCOc1ccc(S(=O)(=O)NCCC(=O)NCc2ccccn2)cc1 | 11* | -1 | i | 10 | ·
Cc1ccc(C(=O)Nc2cccnc2Oc2ccc(Cl)cc2)cc1 | 6 | 0 | 0 | 7 | 0
COc1ccc(CNC(=O)COc2ccc(OC)cc2)cc1 | 1 | 22* | i | 2 | 0
Cc1[nH][nH]c(=O)c1C(c1cc(Br)ccc1O)c1c(C)[nH][nH]c1=O | 0 | -3 | 1 | 2 | 1
Cc1c(-c2cc(Br)ccc2O)nc2cc3c(cc2c1C)OCO3 | 3 | 29* | i | -4 | -3
CO[C@@H]1CN(C)C(=O)c2ccc(NS(=O)(=O)CC(F)(F)F)cc2OC[C@@H](C)N(C)C[C@@H]1C | 0 | · | · | · | 2
SMILES | TcdB inh | FadD28 binding | BH1578 lux ind | Yp Topo-I inh | Mtb BioA inh
COc1ccc(OC)c(NC(=O)CSCC(=O)O)c1 | · | -1 | 17* | 1 | 0
Cc1ccc(S(=O)(=O)N[C@@H]2C=C[C@H](CC(=O)NC3CCCCC3)O[C@@H]2CO)cc1 | 0 | · | · | · | 0
Cc1ccc(-c2nnc3n2N=C(c2ccccc2Br)CS3)cc1 | · | -8 | i | 59* | 2
O=C(CC(=O)N/N=C/c1ccc(O)cc1)N/N=C/c1ccc(O)cc1 | 24* | -4 | i | 2 | 0
CCCOc1ccc(/C=N/NC(=O)CSc2ccccn2)cc1OC | 0 | -3 | 0 | -1 | 4
CCN(CC)c1ccc2nc3ccc(N)cc3[n+](-c3ccccc3)c2c1 | 5 | 48* | i | 534* | 22
O=C(COc1c(Cl)cccc1Cl)Nc1ccccc1N1CCCC1 | 1 | -1 | i | 54* | -1
Cc1nc(CN2CCC(c3ccccc3)CC2)cc(=O)[nH]1 | 0 | 0 | 0 | -3 | ·
COc1cc(/C=N/NC(=O)c2cccc([N+](=O)[O-])c2)ccc1O | 12* | 0 | i | -1 | ·
